Test results: PubChem BioAssay (NCATS)
Records with an inconclusive call do not appear. The source made the active and inactive calls. Calls come from the whole dose curve; as a rule, active = well fitted inhibition curve with a large enough effect; inconclusive = small, poorly fitted or top-dose-only effect; inactive = no such curve, though single readings can be large or run the other way.

Experiment: Primary qHTS for small molecule stabilizers of the endoplasmic reticulum resident proteome: Secreted ER Calcium Modulated Protein (SERCaMP) assay (AID 1508630)
Settings: SH-SY5Y GLuc-SERCaMP (Gaussia luciferase released on ER calcium loss) secretion, thapsigargin, luminescence; series mostly up to 38.4 µM; activity change, negative = inhibition: at the top concentration
Procedure, shortened: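 GLuc-SERCaMP-expressing SH-SY5Y cells, pretreated 16 h with compound, are challenged with thapsigargin to empty ER calcium stores; after 4 h, coelenterazine is added directly to the medium and luminescence is imaged.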
% is set by controls: 0 for no effect and ±100 for the full control effect.

SMILES	activity change, negative = inhibition
C[C@]12C=CC(=O)C=C1CC[C@@H]1[C@@H]2[C@@H](O)C[C@@]2(C)[C@@H]1CC[C@]2(O)C(=O)CO	67.4% (inactive)
CNc1nc(-c2ccc3c(N)n[nH]c3c2)cc(N2C[C@@H](C(=O)NC3CCCCC3)CC[C@@H]2C)n1	0% (inactive)
COc1c(C)c2c(c(O)c1CC=C(C)CCC(=O)OCCN1CCOCC1)C(=O)OC2	110% (inactive)
Oc1cc(O)cc(C=Cc2ccc(O)c(O)c2)c1	-10.7% (inactive)
COc1ccc(-c2cc(=O)c3c(O)cc(O[C@@H]4O[C@H](CO[C@@H]5O[C@@H](C)[C@H](O)[C@@H](O)[C@@H]5O)[C@@H](O)[C@H](O)[C@@H]4O)cc3o2)cc1O	0% (inactive)
C=CC[N+]1([C@H]2C[C@H]3[C@@H]4CC[C@H]5C[C@H](O)[C@@H](N6CCOCC6)C[C@]5(C)[C@@H]4CC[C@]3(C)[C@H]2OC(C)=O)CCCC1	-0.81% (inactive)
COc1cc2c(cc1OC)[C@@H]1Cc3ccc(OC)c(OC)c3CN1CC2	40.4% (inactive)
CCCCCCOC(=O)N=C(N)c1ccc(NCc2nc3cc(C(=O)N(CCC(=O)OCC)c4ccccn4)ccc3n2C)cc1	-3.78% (inactive)
COc1cc2nc(-c3cc(F)ccc3O)nc(N[C@@H]3CNC[C@@H]3C(C)(C)O)c2cc1OC	203% (inactive)
C[C@@H]1CC=CC=CC=CC=C[C@@H](O[C@@H]2O[C@H](C)[C@@H](O)[C@H](N)[C@H]2O)C[C@@H]2O[C@](O)(C[C@@H](O)C[C@@H]3O[C@@H]3C=CC(=O)O1)C[C@H](O)[C@@H]2C(=O)O	48.4% (inactive)
O=C(O)C1=CO[C@@H](O[C@@H]2O[C@H](CO)[C@H](O)[C@H](O)[C@H]2O)[C@@H]2C(CO)=CC[C@H]12	43.1% (inactive)
CC(=O)N1CCN(c2ccc(OCc3nn(C)c(C)c3-c3cccc4c(CCCOc5cc(C)c(Cl)c(C)c5)c(C(=O)O)n(Cc5cccnc5)c34)cc2)CC1	79.5% (inactive)
CN1C(=O)C[C@H](C(=O)N[C@@H](Cc2cnc[nH]2)C(=O)N2CCC[C@@H]2C(N)=O)NC1=O	237% (inactive)
C[C@@H]1[C@H](O)[C@@H](C)C=CC=CC=CC=CC=CC=CC=C[C@H](O[C@@H]2O[C@H](C)[C@H](O)[C@H](N)[C@@H]2O)C[C@@H]2O[C@](O)(C[C@@H](O)C[C@@H](O)[C@H](O)CC[C@@H](O)C[C@@H](O)CC(=O)O[C@H]1C)C[C@H](O)[C@@H]2C(=O)O	46.7% (inactive)
CC=C(C(=CC)c1ccc(O)cc1)c1ccc(O)cc1	218% (inactive)
CC[C@H]1OC(=O)[C@H](C)[C@@H](O[C@H]2C[C@@](C)(OC)[C@@H](O)[C@H](C)O2)[C@H](C)[C@@H](O[C@@H]2O[C@H](C)C[C@H](N(C)C)[C@H]2O)[C@](C)(O)C[C@H](C)C(=NOCOCCOC)[C@H](C)[C@@H](O)[C@]1(C)O	36.7% (inactive)
CC1(C)C(N(O)C(=O)Nc2ccc(Cl)cc2)N(c2ccc(Cl)cc2)C(=O)N1CC(=O)NN=CC=Cc1ccc([N+](=O)[O-])o1 (stereo not drawn)	-27.5% (inactive)
CN(C)CCOc1ccc(C(=C(CCCl)c2ccccc2)c2ccccc2)cc1	31.1% (inactive)
O=C(Nc1ccccc1)Nc1ccc(-c2ccc(C(=O)[C@H]3CCC[C@H]3C(=O)O)cc2)cc1	109% (inactive)

SMILES	activity change, negative = inhibition
OCCn1cc(-c2ccc3c(c2)CCC3=NO)c(-c2ccncc2)n1	133% (inactive)
CC1=C(CC(=O)O)c2cc(F)ccc2C1=Cc1ccc(S(C)=O)cc1 (stereo not drawn)	0% (inactive)
CN[C@@H]1[C@@H](O)[C@@H](O[C@@H]2[C@@H](O)[C@H](O[C@H]3O[C@H](CN)[C@@H](O)[C@H](O)[C@@H]3O)[C@@H](N)C[C@@H]2NC(=O)[C@@H](O)CN)OC[C@]1(C)O	183% (inactive)
CNC1[C@H](O)C(O[C@@H]2C(O)C(O[C@H]3O[C@H]([C@@H](C)NC)CC[C@H]3N)[C@@H](N)C[C@H]2N)OC[C@]1(C)O (stereo partly drawn)	92.6% (inactive)
Cc1cc(CS(=O)(=O)c2ccccc2)cc(OCc2ccc(CN3CCC[C@H]3CO)cc2)c1	-19.9% (inactive)
CC(C)(C)c1[nH]cnc1C=c1[nH]c(=O)c(=Cc2ccccc2)[nH]c1=O	66.6% [at 76.3 µM] (inactive)
O=C(O)c1ccc(O)c2ncc(N3CCOCC3)cc12	2.18% (inactive)
Oc1ccc(C=Cc2cc(O)cc(O)c2)cc1	17.5% (inactive)
COc1cc(Cl)cn2c(-c3cccc(NC4CNC4)n3)cnc12	9.1% (inactive)
CCC[C@@H](NC(=O)[C@@H]1[C@H]2CCC[C@@H]2CN1C(=O)[C@@H](NC(=O)[C@@H](NC(=O)c1cnccn1)C1CCCCC1)C(C)(C)C)C(=O)C(=O)NC1CC1	-55.6% (inactive)
CCC(=C(CC)c1ccc(O)cc1)c1ccc(O)cc1	-2.51% (inactive)
Fc1ccc(C(c2ccc(F)cc2)N2CCN(CC=Cc3ccccc3)CC2)cc1	0% (inactive)
CN1CC(=O)N2C(Cc3c([nH]c4ccccc34)[C@H]2c2ccc3c(c2)OCO3)C1=O (stereo partly drawn)	54.9% (inactive)
C[C@@H]1[C@H](C)CC[C@]2(C(=O)O)CC[C@]3(C)C(=CC[C@@H]4[C@@]5(C)CC[C@H](O)C(C)(C)[C@H]5CC[C@]43C)[C@@H]12	103% [at 76.3 µM] (inactive)
CCCCCOC(=O)Nc1nc(=O)n([C@@H]2O[C@H](C)[C@@H](O)C2O)cc1F (stereo partly drawn)	65.3% (inactive)
C[C@H]1[C@H](O)O[C@@H]2O[C@@]3(C)CC[C@@H]4[C@H](C)CC[C@@H]1[C@@]24OO3	263% (inactive)
C[C@@H]1O[C@@H](O[C@H]2CC[C@@]3(C)[C@H](CC[C@@H]4[C@H]3C[C@@H](O)[C@]3(C)[C@@H](C5=CC(=O)OC5)CC[C@]43O)C2)C[C@H](O)[C@@H]1O[C@H]1C[C@H](O)[C@H](O[C@H]2C[C@H](O)[C@@H](O)[C@@H](C)O2)[C@H](C)O1 (stereo in doubt)	57.7% [at 76.3 µM] (inactive)
CC1(C)OC2CC3C4CC(F)C5=CC(=O)C=CC5(C)C4C(O)CC3(C)[C@]2(C(=O)CO)O1 (stereo partly drawn)	24.6% (inactive)
CCC(c1ccc(O)cc1)C(CC)c1ccc(O)cc1 (stereo not drawn)	125% (inactive)
